An excerpt weighted towards active compounds, which were near 11% of everything screened.
NS1 function inh: blocks influenza NS1 protein function. Potency, µM (top dose mostly 46.1 µM), for the others: top-dose activity, positive = more growth. actives 0.4% (n = 270,000). AID 2326; calls by dose curve; note: actives are rising curves; nearly all actives have a fitted effect of over 50% in size
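Read-out: OD600 growth recovery of NS1-expressing budding yeast. Cells grown overnight at 30C in -URA glucose medium, washed, resuspended and diluted 1:100 in 2% galactose assay medium, pH 6.0. Same strain lacking NS1 served as positive control.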
HCV inhibitor: inhibitors of hepatitis C virus infection; Huh7.5.1 HCVcc-Cre infection, luciferase reporter, 44 h; Potency, µM (top dose mostly 41.8 µM), inactives show at the top dose activity change, negative = inhibition, usual class: inhibitors; actives 3.4% (n = 340,000); note: % is set by controls: 0 for no effect and ±100 for the full control effect
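Reporter virus HCVcc-Cre (~0.5 moi) infects cells exposed to compound; seeding density 1,000 cells/well with 4 h settling beforehand. Luminescence, 15 sec read, taken 44 h post-infection following a 15 min RT substrate incubation.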
Vaccinia Venus: vaccinia inhibition (Venus reporter). Potency, µM (titrated, usually from 36.5 µM), for inactives: at the highest dose activity change, negative = inhibition, usual class: inhibitors. Vaccinia virus Venus reporter expression, fluorescence. actives 0.46% (n = 330,000). AID 720580; calls by dose curve; tested in A549 cells; note: % is set by controls: 0 for no effect and ±100 for the full control effect; nearly all actives have a fitted effect of over 30% in size
Pf growth 96h: P. falciparum growth inhibition at 96 hour, primary screen for plastid delayed-death inhibitors; P. falciparum luciferase reporter growth, 96 h; Potency, µM (titrated, usually from 28.7 µM), for inactives: at the top dose activity change, negative = inhibition, actives largely listed as inhibitors; actives 6.9% (n = 320,000); AID 504834; note: % is set by controls: 0 for no effect and ±100 for the full control effect
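Delayed-death screen, second-generation endpoint: infected erythrocytes, 2% hematocrit, 0.05% parasitemia final; 96 hours at 37 C, 5% CO2; luciferase detection reagent; luminescence decrease equals reduced growth.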
VACV mCherry inh: vaccinia inhibition (mCherry reporter); Vaccinia virus mCherry reporter infection, fluorescence; Potency, µM (highest dose often 36.5 µM), for the others: at the highest dose activity change, negative = inhibition, actives largely listed as inhibitors; actives 0.63% (n = 310,000); calls by dose curve; tested in A549 cells; note: % is set by controls: 0 for no effect and ±100 for the full control effect; nearly all actives have a fitted effect of over 35% in size
Pf growth 48h: inhibits P. falciparum growth in the first generation, 48 h | actives 5.9% (n = 310,000) | Potency, µM (doses to about 28.7 µM), for inactives: at the highest dose activity change, negative = inhibition, actives largely listed as inhibitors | AID 504832 | P. falciparum luciferase growth in erythrocytes, 48 h; note: % is set by controls: 0 for no effect and ±100 for the full control effect
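In quantitative HTS format, infected erythrocytes bearing luciferase-reporter parasites were treated for a single generation at 37 C. Luminescence after adding detection reagent served as the growth measure.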
* = called active by the depositor; [ ] = dose if it differs, or a comment. Unless noted, calls come from the whole dose curve; as a rule, active = well fitted inhibition curve with a large enough effect; inconclusive = small, poorly fitted or top-dose-only effect, or another doubt; inactive = no such curve, though single readings can be large or run the other way. Potency is the fitted concentration of half-maximal effect.

`COc1cc2c(cc1OC)/C(=C/C#N)NC(C)(C)C2` gave NS1 function inh 15%, HCV inhibitor inconclusive, Vaccinia Venus -8%, Pf growth 96h inconclusive, VACV mCherry inh -16% and Pf growth 48h 9.3µM*.
Screening Cn1c(N)c(C(=O)COC(=O)c2cc(-c3ccco3)nc3ccccc23)c(=O)n(Cc2ccccc2)c1=O returned NS1 function inh 14µM*, HCV inhibitor 2%[8.37 µM], Pf growth 96h 9.3µM* and Pf growth 48h inconclusive.
Screening CCCCc1nnc(NC(=O)CC(=O)Nc2ccccc2C(=O)O)s1 returned NS1 function inh 7%, HCV inhibitor 1%, Vaccinia Venus -21% and Pf growth 48h 5%.
CC[n+]1ccc(/C=C/c2ccc(N(C)C)cc2)c2ccccc21 was read as NS1 function inh -70%, HCV inhibitor 4.5µM*, Vaccinia Venus inactive, Pf growth 96h 10%, VACV mCherry inh inactive and Pf growth 48h 0.59µM*.
O=C(O)c1ccc(S(=O)(=O)N2CCc3ccccc3C2)cc1 was read as NS1 function inh -15%, HCV inhibitor 14%, Pf growth 96h 9.3µM* and Pf growth 48h -9%.
`NC(=O)c1cc(S(=O)(=O)Nc2cccc(Cl)c2)cs1` gave NS1 function inh -1%, HCV inhibitor 13%, Vaccinia Venus -11%, Pf growth 96h -8%, VACV mCherry inh -7% and Pf growth 48h -19%.
Screening C/C=C/C(O)c1ccc2ccccc2c1 (configuration not stated) returned NS1 function inh 26%, Pf growth 96h inconclusive and Pf growth 48h -15%.
COc1ccc(N2CCN(Cc3cc(=O)oc4ccc(C)cc34)CC2)cc1 was read as NS1 function inh 10%, HCV inhibitor 5%, Vaccinia Venus -8%, Pf growth 96h inconclusive and VACV mCherry inh -12%.
Screening O=C(NCCc1ccc(Cl)cc1)c1ccc(OCC2CCCO2)cc1 (configuration not stated) returned NS1 function inh 16%, HCV inhibitor inconclusive, Vaccinia Venus -14%, Pf growth 96h -5%, VACV mCherry inh -10% and Pf growth 48h 31%.
`CCCCN(CC)Cc1ccc(CNC(=O)Nc2ccc(Cl)cc2)o1` gave HCV inhibitor inconclusive, Vaccinia Venus -10%, Pf growth 96h 21%, VACV mCherry inh inactive and Pf growth 48h inconclusive.
For Cc1c2ccccc2c(C)c2c1ccc1ccccc12 the results were HCV inhibitor 10µM*, Vaccinia Venus -21%, Pf growth 96h 0.66µM*, VACV mCherry inh -3% and Pf growth 48h 0.93µM*.
For O=C(Nc1cccc(Cl)c1)C1C2CCC3C(CCC21)C3(Cl)Cl (configuration not stated) the results were NS1 function inh 12%, HCV inhibitor inconclusive, Vaccinia Venus inconclusive, Pf growth 96h inconclusive, VACV mCherry inh -15% and Pf growth 48h 9.3µM*.
Screening Cc1cc(N2CCOCC2)nc2ccc(NC(=O)CCC(=O)N3CCC4(CC3)OCCO4)cc12 returned NS1 function inh -3%, HCV inhibitor 1%, Vaccinia Venus -1%, Pf growth 96h inconclusive, VACV mCherry inh -21% and Pf growth 48h inconclusive.
Cc1cccc(C)c1NC(=O)COC(=O)c1c2c(nc3ccccc13)/C(=C\c1ccc3c(c1)OCO3)CCC2 was read as NS1 function inh 0%, HCV inhibitor -25%, Vaccinia Venus -13%, Pf growth 96h inconclusive, VACV mCherry inh -1% and Pf growth 48h 8.3µM*.
Screening O=C(N1CCOCC1)N1CCN(S(=O)(=O)N2CCCCC2)CC1 returned NS1 function inh -2%, HCV inhibitor 29%, Vaccinia Venus inconclusive, Pf growth 96h 4.1µM* and Pf growth 48h 12%.
`O=C(Nc1ccc(CN2CCS(=O)(=O)CC2)cc1)c1ccc(F)cc1` gave NS1 function inh -3%, HCV inhibitor -7%, Pf growth 96h 11% and Pf growth 48h 36%.

Screening data deposited in PubChem BioAssay by National Center for Advancing Translational Sciences (NCATS).
